# Test results taken from the supplement of paper PMC10338343.
# ± gives the standard deviation.
# Tested on: MILI (PIWIL2) piRISC loaded with piRNA #1 (26 nt)
# Test: pre-steady-state target cleavage rate (min^-1); guide: piRNA #1 5'p-UGAGGUAGUAGGUUGUAUAGUAUCCA; MIWI and MILI are mouse PIWI proteins and EfPiwi is from a freshwater sponge; tags in brackets are library labels; higher = faster piRNA-guided slicing of the target
# Settings: auxiliary factor: 500 nM mouse GTSF1
# In short: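 Three pooled Cleave-'n-Seq trials supplied the data, with k3 capped at 0.0001 min^-1. In each, […] transcribed, DNA-blocked target RNA library and 1 nM active affinity-purified piRISC with one synthetic guide reacted in HEPES–potassium acetate buffer at 33 °C for 0–8 or 0–960 min, with or without 500 nM GTSF1 partner protein. Uncleaved targets were sequenced and normalised to depth and to weakly complementary targets. A burst-and-steady-state fit provided the pre-steady-state cleavage rate.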
# 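Further: 1 nM active piRISC with 0.1 nM target library at 33 °C single turnover.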
row,Sequence,pre-steady-state target cleavage rate
1,GGAGACCUAUGAAUACAACCUACUACAUCA,0.00323 ± 0.0026
2,GGAGACCUAUCUUUACAACCUACUACGUCA,0.0265 ± 0.0062
3,GGAGACCUUACUAUAGAAGCUACUACCUCA,0.134 ± 0.015
4,GGAGACCAUAGAUUACAACCUACUACCUCA,0.0355 ± 0.0071
5,GGAGACCUAUCUAACAACCUACUACCUCA,0.0222 ± 0.0049
6,GGAGAGGAUACUAUACAACCUGCUACCUCA,0.066 ± 0.0089
7,GGAGACCUAUGAUAUCAACCUACUAACCUCA,0.00255 ± 0.0025
8,GGAGACCUAUGUAUACAACCCACUACCUCA,0.0101 ± 0.0034
9,GGAGACCUAUGAUAUGUUCCUACUACCAUCA,< 0.0001
10,GGAGACCUAUGUAUACAACCUACGACCUCA,0.0402 ± 0.0075
11,GGAGACCAUUCUAUACAAGCUACUACCUCA,0.254 ± 0.018
12,GGAGACCUAUGAUAUGUACCAACUAGCUCA,< 0.0001
13,GGAGACGAUACAAUACAACCUACUUCCUCA,0.126 ± 0.024
14,GGAGACCUAUGAUAACAACCUACUCACCUCA,0.00465 ± 0.0027
15,GGAGAGGAUACUAAACUACCUACUACCUCA,0.167 ± 0.011
16,GGAGACCUAUGAUAACCAACCUACUACCUCA,0.00371 ± 0.0025
17,GGAGACCUAUGUAUACAUCCUACUACCUCA,0.124 ± 0.012
18,GGAGACGAUACUUUACUACCUACUACCUCA,0.179 ± 0.012
19,GGAGACCUAUGUAUUCAAGCUACUACCUCA,0.109 ± 0.011
20,GGAGACCUUACUUUACAACCUACAACCUCA,0.0873 ± 0.013
21,GGAGACCUUACUAUACAACCUACUUGCUCA,0.098 ± 0.021
22,GGAGACCUAUGUAUACAAGGAACUACCUCA,0.00296 ± 0.0028
23,GGAGACCUUACUUUACAACCUACUACCUGA,0.0835 ± 0.014
24,GGAGACGAUACAAUACAAGCUACUACCUCA,0.236 ± 0.017
